Source: PubChem BioAssay AID624491 (Broad Institute, 2012)
The whole screen tested about 1,800 compounds, of which about 1,400 (78%) were called active. Inconclusive results (about 2%) are left out.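 The calls were made as follows: active = fitted curve crossing a set activation limit at or below the highest valid dose tested; inconclusive = flat fit at 30 to 70% activation, or poor fit; inactive = the rest, including signal decreases.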 The set was probably picked from earlier hits. The list is a sample of the results. Entries with a potency or affinity are not part of this list.

Test: blockers of NLG process in reporter cells – D54 ERlucT cells, luminescence, cherry-picks, dose response (AID 624491);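 also: signal gain reflects blocked N-linked glycosylation of a luciferase reporter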
Conditions: D54 ERlucT glycosylation luciferase reporter, 24 h, 100% = twice neutral-control luminescence; series mostly up to 19.5 µM

Row | SMILES | activation (NLG inhibition)
1 | CCN(c1ccccc1)S(=O)(=O)c1ccc(N)c(OC)c1 | inactive
2 | c1ccc(CCNc2nc(-c3ccccn3)nc3ccccc23)cc1 | inactive
3 | COc1cccc(C2=NOC(C(=O)NCc3ccco3)C2)c1 (stereo not given) | inactive
4 | COc1ccc(C2=NOC(C(=O)NCc3ccco3)C2)cc1OC (stereo not given) | inactive
5 | COc1cc(CNc2ccc(O)cc2)cc(Br)c1OCc1ccccc1 | inactive
6 | COc1cc(C(=O)OCC(=O)c2cc(C)n(C)c2C)cc(OC)c1OC | inactive
7 | COc1cc(C(=O)OC2CCCCC2=O)cc(OC)c1C (stereo not given) | inactive
8 | CN(C)CCCN(C(=O)c1ccc(S(=O)(=O)N2CCc3ccccc3C2)cc1)c1nc2ccc(F)cc2s1 | inactive
9 | Cc1ccc(S(=O)(=O)N2CCCCC2CCNC(=O)C(=O)NCc2ccco2)cc1 (stereo not given) | inactive
10 | O=C(CSc1ncnc2nc[nH]c12)c1ccc([N+](=O)[O-])cc1 | inactive
11 | CCOC(=O)/C=c1/s/c(=C\c2c(OC)ccc3ccccc23)c(=O)n1CC(=O)NCC1CCCO1 (stereo not given) | inactive
12 | CCOC(=O)c1[nH]c(C)c(C(=O)Nc2cccc(Cl)c2C)c1C | inactive
13 | Cc1ccc2c(CNCc3ccccc3)cc(=O)oc2c1 | inactive
14 | CCOC(=O)n1c(=O)n(Cc2ccc(OC)cc2)c2ccccc21 | inactive
15 | FC(F)(F)c1nnc2c(Sc3ccc(Cl)cc3)nc3ccccc3n12 | inactive
16 | CC(=O)c1cccc(-c2ccnc3c2CC(C(=O)NCCc2ccccc2)O3)c1 (stereo not given) | inactive
17 | Cc1[nH]c2ccc(C(=O)OC(C)C(=O)NCc3ccccc3)cc2c1C (stereo not given) | inactive
18 | COc1ccc(-c2cc(-c3ccccc3)c(C#N)c(S(C)=O)n2)cc1 (stereo not given) | inactive
19 | C/C(CC(=O)NCc1ccc(Cl)cc1)=N\NC(=O)COc1ccc(C)cc1Br | inactive
20 | CC1CN(C(=O)/C=C/c2ccc([N+](=O)[O-])s2)CC(C)O1 (stereo not given) | inactive
21 | CC(=O)N1N=C(c2ccccc2)OC1c1ccc([N+](=O)[O-])s1 (stereo not given) | inactive
22 | CCOC(=O)c1c(C)c(C(=O)Nc2ccc(N(C)C)cc2)c(C)n1CC | inactive
23 | Cc1ccc(Nc2nc(-c3cccnc3)nc3ccccc23)cc1 | inactive
24 | CC(Nc1nc(-c2cccnc2)nc2ccccc12)c1ccc(F)cc1 (stereo not given) | inactive
25 | O=C1c2ccccc2C(=O)C12OC2c1ccc(Cl)cc1Cl (stereo not given) | inactive
26 | Cc1ccc2nc(SCC(=O)Nc3ccc4sc(C)nc4c3)c(C#N)cc2c1 | inactive
27 | CCCCCCCCCCn1c2c(c(=N)c3c1CCC3)CCC2 | inactive

Row | SMILES | activation (NLG inhibition)
28 | CCCn1c(=N)n(CC(=O)c2ccc([N+](=O)[O-])cc2)c2ccccc21 | inactive
29 | Cn1c(Cl)cnc1C1CC(=O)c2cc(Cl)ccc2O1 (stereo not given) | inactive
30 | COc1ccc(OC)c(/C=C/c2ccc3cccc(O)c3n2)c1 | inactive
31 | COc1ccc(NC(=O)c2cccc(Oc3ccccc3)c2)cn1 | inactive
32 | Cn1c(SCC(=O)c2ccccc2)ncc(C(=O)Nc2ccc(F)cc2)c1=O | inactive
33 | Cn1c(SCC(=O)c2ccccc2)ncc(C(=O)Nc2ccccc2)c1=O | inactive
34 | CCOc1ccc(Nc2nnc(SCc3nc4ccccc4c(=O)[nH]3)s2)cc1 | inactive
35 | CC1=Nc2cc(C(=O)NCC3CCCO3)ccc2Sc2ccc(Br)cc21 (stereo not given) | inactive
36 | CC1(C(=O)NCc2cccs2)Cc2c(-c3ccc(C(N)=O)cc3)ccnc2O1 (stereo not given) | inactive
37 | CC(=O)Nc1ccc(-c2ccnc3c2CC(C)(C(=O)NCc2ccco2)O3)cc1 (stereo not given) | inactive
38 | CC1(C(=O)NCc2ccccc2)Cc2c(-c3ccc(C(N)=O)cc3)ccnc2O1 (stereo not given) | inactive
39 | O=C(NCCN1C(=O)S/C(=C\c2cccc(Cl)c2Cl)C1=O)C1=COCCO1 | inactive
40 | CC[C@@H]1CC=C[C@H]2[C@H]1C(=O)N(Cc1ccccc1)[C@H]2c1ccoc1 | inactive
41 | c1ccc2[nH]c3cc4ncnc4cc3nc2c1 | inactive
42 | NS(=O)(=O)c1ccc(N=Nc2c(O)[nH]c3ccc(Br)cc23)cc1 | inactive
43 | COc1ccc(CN(C)c2ncnc3sccc23)c(OC)c1OC | inactive
44 | CCc1ccccc1NC(=O)Cn1nnc(C(=O)NCc2cccs2)c1N | inactive
45 | O=C(NCc1ccc2c(c1)OCO2)c1cc([N+](=O)[O-])ccc1N1CCOCC1 | inactive
46 | COc1ccc(C(=O)/C=C/c2ccccc2F)c(OC(=O)c2ccc([N+](=O)[O-])cc2)c1 | inactive
47 | CC1=C[C@@H](C)[C@@H](c2ccc(C(F)(F)F)cc2)OC1=O | inactive
48 | O=C(COc1ccc2c(-c3ccccc3)cc(=O)oc2c1)N[C@@H](Cc1c[nH]c2ccc(O)cc12)C(=O)O | inactive
49 | COc1ccc2c(c1)c1ccc3c(c1n2C)C(=O)C=CC3=O | inactive
50 | COc1cc2c(cc1OC)C(c1ccccc1)N(C(=O)CCl)CC2 (stereo not given) | inactive
51 | COc1ccc(CC(=O)NCc2ccccc2)cc1 | inactive
52 | COc1ccc(NS(=O)(=O)c2cc(NC(=O)c3nn(C)c(=O)c4ccccc34)ccc2OC)cc1 | inactive
53 | COc1cc2nc(NC(=O)c3ccccc3)sc(=O)c2cc1OC | inactive
54 | COc1ccc(C(=O)c2sc(Nc3ccccc3)nc2N)cc1OC | inactive

Row | SMILES | activation (NLG inhibition)
55 | COc1ccccc1N(C)S(=O)(=O)c1ccc(C(=O)OCC(=O)N2CCC2)cc1 | inactive
56 | CC1CN(C(=O)c2cc(-c3ccc(Cl)s3)nc3ccccc23)CC(C)O1 (stereo not given) | inactive
57 | O=C(c1cc(-c2cccs2)nc2ccccc12)N1CCN(c2ccccc2)CC1 | inactive
58 | O=C(N/N=C/c1ccc2c(c1)OCO2)c1sc2cc(Cl)ccc2c1Cl | inactive
59 | Oc1[nH]c(N=C2N=c3ccccc3=N2)c2ccccc12 | inactive
60 | COc1cc(/C=C2/C(=O)N(C)C(=S)N2C)ccc1OCc1cccc(F)c1 | inactive
61 | C(=N\Nc1nc2ccccc2[nH]1)/c1c[nH]c2ccccc12 | inactive
62 | O=C(c1cccc([N+](=O)[O-])c1)N1CCN(c2cccc(Cl)c2)CC1 | inactive
63 | CCOC(=O)N1CCN(C(=O)c2cccc(N3C(=O)NC4CC3(C)Oc3ccc(Cl)cc34)c2)CC1 (stereo not given) | inactive
64 | CCOc1ccc(C(=O)Nc2cc(-c3nc4ccccc4[nH]3)ccc2Cl)cc1[N+](=O)[O-] | inactive
65 | Cc1c(Cl)ccc2c(C(=O)Nc3cc(C(C)(C)C)on3)cc(-c3ccccn3)nc12 | inactive
66 | O=C1COc2ccc(C(=O)/C=C/c3ccccc3)cc2N1 | inactive
67 | O=C(Cc1ccc(Cl)cc1)Nc1ccccc1N1CCN(C(=O)c2ccccc2)CC1 | inactive
68 | COc1ccc(N2CC(C(=O)Nc3cc(C(F)(F)F)ccc3N3CCCC3)CC2=O)c(OC)c1 (stereo not given) | inactive
69 | NC(=O)[C@H]1CC2(CC(c3cccc(NC(=O)COc4ccc(Cl)cc4)c3)=NO2)CN1C(=O)C(c1ccccc1)c1ccccc1 (stereo not given in full) | inactive
70 | O=C(COc1ccc(Oc2ccccc2)cc1)NCc1cn2ccccc2n1 | inactive
71 | O=C(c1ccc(Cl)cc1)C(CN1CCCCC1)c1ccccc1 (stereo not given) | inactive
72 | Cc1cc(=O)oc2cc(OCC3CC(c4ccccc4)=NO3)ccc12 (stereo not given) | inactive
73 | O=C(/C=C/c1ccncc1)c1ccc2c(c1)OCCO2 | inactive
74 | COc1cc(/C=C/C(=O)c2ccc3c(c2)OCCO3)cc(OC)c1OC | inactive
75 | CC(=O)Nc1ccc(/C=C/C(=O)c2ccc3c(c2)OCCO3)cc1 | inactive
76 | CCOc1cc(/C=C/C(=O)c2ccc(C)cc2)ccc1OCC(=O)N(C)C | inactive
77 | O=C(C=Cc1ccc2c(c1)OCO2)C=Cc1ccc2c(c1)OCO2 | inactive
78 | C=CCOc1ccc(C2C(C#N)=C(N)N(Nc3ccccc3)C3=C2C(=O)CCC3)cc1OC (stereo not given) | inactive
79 | Cc1cc(OC(C)C)nc(NCc2ccccc2)n1 | inactive
80 | COc1ccc(Cn2c(=O)cc(N)n(-c3ccccc3C)c2=O)cc1 | inactive
81 | Cn1c(N)c(C(=O)COC(=O)c2cc(S(=O)(=O)N3CCOCC3)ccc2F)c(=O)n(C)c1=O | inactive

Row | SMILES | activation (NLG inhibition)
82 | CCCCCCCCCCCCCCCC[n+]1ccc(/C=N/O)cc1 | inactive
83 | Cc1ccc(OCCOC(=O)c2c(-c3ccccc3)noc2C)cc1 | inactive
84 | Cc1cc(C)c(C)c(OC(=O)c2sc(Cl)nc2C)c1 | inactive
85 | COc1ccc(C(=O)c2sc(Nc3ccccc3)nc2N)cc1 | inactive
86 | CN(C)c1ccc(/C=N/NC(=O)c2ccccc2Cl)cc1 | inactive
87 | Cc1cc2cc(CNC(=O)Cc3cccs3)ccc2n1C | inactive
88 | CCOc1ccc(Nc2nc(Cc3nnc(SCC(=O)NCc4ccco4)n3CC)cs2)cc1 | inactive
89 | Cc1ccc(Cc2c(C)nc3nc(SCC(=O)NCc4ccco4)nn3c2C)cc1 | inactive
90 | S=c1[nH]nc(-c2cc(-c3ccccc3)n[nH]2)n1/N=C/C(Br)=C/c1ccccc1 | inactive
91 | COC(=O)CC1COc2ccccc2N1S(=O)(=O)c1ccc(OC)cc1 (stereo not given) | inactive
92 | COc1ccc(F)cc1C1=CC(=O)C[C@H](c2ccc3c(c2)OCO3)C1 | inactive
93 | CN1CC(=O)N2C(c3ccc(Cl)cc3)c3[nH]c4ccccc4c3C[C@H]2C1=O (stereo not given in full) | inactive
94 | CCc1ccc(/C=N/NC(=O)c2cc(-c3ccncc3)nc3ccccc23)s1 | inactive
95 | COc1cc(N=Nc2cccc(S(N)(=O)=O)c2)c2ccccc2c1N | inactive
96 | Oc1ccc(NCc2cccs2)cc1 | inactive
97 | OCC1OC(n2cnc3c(=S)nc[nH]c32)CC1O (stereo not given) | inactive
98 | O=C(Nc1c(Cl)ccc2nsnc12)c1ccc([N+](=O)[O-])o1 | inactive
99 | Cc1ccc2nsnc2c1NC(=O)c1ccc([N+](=O)[O-])o1 | inactive
100 | Oc1ccc(N=Nc2ccccc2)o1 | inactive
101 | CCCCCc1ccc(OCCC[n+]2ccccc2)c(CCCCC)c1 | inactive
102 | Cc1noc(C)c1COc1ccccc1C(=O)N1CCN(c2cccc(C(F)(F)F)c2)CC1 | inactive
103 | CC1(C(=O)NCc2ccccc2)Cc2c(-c3ccccc3)ccnc2O1 (stereo not given) | inactive
104 | COc1ccc(CCCNC(=O)C2(C)Cc3c(-c4ccc5c(c4)OCO5)ccnc3O2)cc1 (stereo not given) | inactive
105 | CC1(C(=O)Nc2ccc(Cl)cc2)Cc2c(-c3ccc4c(c3)OCO4)ccnc2O1 (stereo not given) | inactive
